Data on 93 compounds can be found in PubChem BioAssay AID463173 (ICCB-Longwood Screening Facility, Harvard Medical School, 2010).

SMILES strings stand for the structures. The campaign covered roughly 52,000 compounds. About 1,700 (3.3%) were called active. The full list was thinned out, with actives kept by preference. A number with no mark means an inactive call. Cut-off read from the data, not from the text of the source: active = survival mostly below about 52% (no sharp cut-off); inactive = mostly above about 56%.

The test system of the assay is Wild type. Put plainly: S. aureus survival, RN4220 and DeltatarO strains – OD600, teichoic acid synthesis inhibitors, primary screen (AID 463173). The following applies: S. aureus RN4220 wild type/DeltatarO growth, OD600, 18 h, hits give low values, screened at 18.75 µg/mL (by protocol).
Consider `O=C(NCCCN1CCN(c2ccc(F)cc2)CC1)c1cc2c(s1)-c1ccccc1OC2`, for which the survival was 62%.

For `CC1Oc2ccccc2N(CC(=O)NCc2ccccc2)C1=O` (stereo not drawn), the survival was 105%.

With `COc1ccc(-n2nc3cc(C)c(NC(=O)COc4cccc(C)c4)cc3n2)cc1`, the survival was 78%.

For the compound `COc1cc(NC(=O)c2ccccc2)c(OC)cc1NC(=O)CN1CCCCC1`, the survival was 109%.

For `CCOc1ccc(NC(=O)c2oc3ccccc3c2NC(=O)C(C)Oc2ccccc2)cc1` (stereo not drawn), the survival is 94%.

On to `C/C(=N/OCC(=O)Nc1sc2c(c1C#N)CCCC2)c1cccs1`, for which the survival is 111%.

Take `COc1ccc(-c2noc(CCC(=O)NCc3ccc(C)cc3)n2)cc1`: the survival was 94%.

For `Cc1cccc(OCC(=O)Nc2c(C(=O)N3CCN(c4ccccc4)CC3)oc3ccccc23)c1`, the survival was 86%.

Consider `COCCN1C(=O)c2[nH]nc(-c3ccccc3O)c2C1c1ccc(Cl)c(Cl)c1` (stereo not drawn), for which the survival was 3% (active).

In the case of `O=C(CS(=O)(=O)c1cccc2nsnc12)N1CCN(c2ccccc2F)CC1`, the survival was 94%.

For the compound `c1coc(-c2nc3ccccn3c2Nc2ccc3c(c2)OCCO3)c1`, the survival was 70%.

Take `Cc1ccc(OCC(=O)Nc2ccc(C(=O)OCc3cc(=O)n4nc(C5CC5)sc4n3)cc2)cc1`: the survival was 81%.

Regarding `Cc1cc(-n2c(C)nc3ccccc3c2=O)ccc1NC(=O)C(F)(F)F`, the survival was 69%.

Take `Cc1cc2n(n1)C(c1cc(C(C)(C)C)c(O)cc1O)Nc1ccccc1-2` (stereo not drawn): the survival is 115%.

For `CCc1cccc(NC(=O)Cn2nc(-c3ccc(OC)cc3)ccc2=O)c1`, the survival was 59%.

With `Cc1ccc(-c2nc(CCNC(=O)C(=O)Nc3ccc(C)c(C)c3)cs2)cc1`, the survival was -3% (active).

Turning to `Cc1oc2ncnc(N3CCCCC3)c2c1C(=O)NCC1CCN(Cc2cccc(F)c2)CC1`, the survival is -6% (active).

For the compound `COc1ccccc1NC(=O)c1ccc(C)o1`, the survival was 104%.

With `CCCN(CCC)c1nc(-c2ccccc2F)nc2ccccc12`, the survival is 1% (active).

Take `CN1CCN(C(CNC(=O)c2ccc(F)cc2)c2ccc3c(c2)OCO3)CC1` (stereo not drawn): the survival was 70%.

On to `COc1cccc(-c2cc(C(=O)Nc3cc(OC)c(OC)c(OC)c3)on2)c1`, for which the survival is 69%.

For the compound `CCC(=O)N1CCc2cc(Br)cc(S(=O)(=O)N3CCC(C(=O)Nc4ccccc4F)CC3)c21`, the survival is 80%.

`Cc1ccc(S(=O)(=O)CCC(=O)N2CCN(c3nc4c(C)c(Cl)ccc4s3)CC2)cc1`: the survival is 68%.

As for `O=C(CSc1nnc(-c2ccccc2)c(-c2ccccc2)n1)Nc1ccccc1Cl`, the survival was 70%.

Turning to `CCOc1ccc(-n2c(SCC(=O)NCc3ccco3)nc3c([nH]c4ccccc43)c2=O)cc1`, the survival was 10% (active).

In the case of `C=CCc1ccccc1OCC(O)CN1CCN(c2ccccc2)CC1` (stereo not drawn), the survival was 54%.

Consider `COc1ccc(Cn2ccnc2SCC(=O)NCc2ccco2)cc1`, for which the survival is 70%.

As to `COCCCNC(=O)C1CCN(Cc2cc3ccccc3n2Cc2ccccc2C)CC1`, the survival was 78%.

Turning to `CCc1nc(Nc2ccc(F)c(Cl)c2)c2c3c(sc2n1)CCCC3`, the survival was -1% (active).

Take `Cc1ccc(NC(=O)Cn2c(=O)ccc3cc(S(=O)(=O)N4CCCC4)ccc32)cc1C`: the survival was 88%.

As for `O=C(CCC(=O)N1CC2CCCN2c2ccccc21)NCc1ccccc1` (stereo not drawn), the survival is 88%.

Regarding `CCOc1ccc(NC(=O)CSc2ncc3c(n2)-c2ccccc2N(C)S3(=O)=O)cc1`, the survival was 78%.

On to `COc1ccc(S(=O)(=O)c2cnc3cc(OC)c(OC)cc3c2N2CCCC(C)C2)cc1` (stereo not drawn), for which the survival was 84%.

Consider `O=C(CN1C2=NCCN2c2ccccc21)C12CC3CC(CC(C3)C1)C2`, for which the survival is 98%.

On to `CC1CCCN(S(=O)(=O)c2ccc(N)cc2)C1` (stereo not drawn), for which the survival is 109%.

For the compound `CCOc1ccc(C(=O)c2c(N)c(-c3nc(-c4ccc(OCC)cc4)cs3)c3ccccn23)cc1`, the survival was 103%.

As for `Cc1ccccc1NC(=O)c1cc2c(-c3ccccc3)nn(-c3ccccc3)c2s1`, the survival was 86%.

Turning to `CN(C)c1ccc(CNC(=O)C2CCN(c3nc4ccccc4[nH]3)CC2)cc1`, the survival was 45%.

Turning to `CCN(CC)C(=O)N1c2ccccc2Sc2ccccc21`, the survival is 108%.

In the case of `CSc1cccc(Nc2cc(C(=O)NC3CCCCC3)c3ccccc3n2)c1`, the survival was 142%.

Regarding `CCOc1ccccc1NC(=O)CN1c2ccccc2S(=O)(=O)c2ccccc21`, the survival is 10% (active).

For `COc1ccc(-c2noc(-c3ccc(N4CCC(C)CC4)c([N+](=O)[O-])c3)n2)cc1OC`, the survival is 89%.

On to `Cc1c(C(=O)N2CCC(C)CC2)c(S(=O)(=O)NCc2ccc(Cl)cc2)c(C)n1C`, for which the survival was 133%.

Turning to `O=C1OC(c2ccccc2)=N/C1=C1\OC(=O)c2ccccc21`, the survival was 104%.

In the case of `Cc1cccc(Cn2c(=O)n(CCc3ccccc3)c(=O)c3c(C)c(C)sc32)c1`, the survival was 90%.

`CC(C)C1N(c2ccccc2)CCN1c1ccccc1`: the survival is 110%.

For `CC(C)CCNC(=O)CN1C(=O)CCn2nc(-c3cn(C)c4ccccc34)cc21`, the survival was 87%.

In the case of `CC1(C)C(=O)N(CC(=O)Nc2ccc(Cl)cc2)c2ccccc21`, the survival was 59%.

On to `CCCN(CCC)CCCNC(=O)Cn1cnc2onc(-c3ccc(F)cc3)c2c1=O`, for which the survival is 73%.

`O=C(COC(=O)CCCC1=NS(=O)(=O)c2ccccc2N1)Nc1ccc(Br)cc1`: the survival is 81%.

In the case of `COc1cc(Cl)c(C)cc1NC(=O)CNC(=O)Cn1ccc2ccccc2c1=O`, the survival was 65%.

Turning to `O=C(NCc1ccccc1F)C(=O)NCC(c1ccco1)S(=O)(=O)c1ccccc1` (stereo not drawn), the survival is -6% (active).

Regarding `Cc1ccc2nc(Cl)c3cc(C(=O)N4CCCC(C)C4)sc3c2c1` (stereo not drawn), the survival was -2% (active).

In the case of `Cc1ccsc1CCN1C(=O)N(c2ccc(F)cc2)C(=O)C1CC(=O)Nc1ccccc1` (stereo not drawn), the survival was 72%.

`COc1cc(NC(=O)c2c(C)nn(-c3ccc(F)cc3)c2-n2cccc2)cc(OC)c1`: the survival was 70%.

For `COc1ccc2c(c1)c1c(c(=O)n(-c3ccccc3C)c(=O)n1CC(N)=O)n2C`, the survival was 82%.

As for `CCOC(=O)c1cc(-c2ccccc2)n(-c2cccc(C(=O)Nc3cccc(SC)c3)c2)c1C`, the survival was 0% (active).

On to `Cc1ccc(-n2ncc(C(=O)NCc3ccccc3C)c2-n2cccc2)cc1`, for which the survival is 88%.

Regarding `Cc1oc(-c2cccc(Cl)c2)nc1CS(=O)(=O)CC(=O)NCc1ccccc1Cl`, the survival is 75%.

As to `O=C(c1cc(-c2cccc(Cl)c2)on1)N1CCCCC1`, the survival was 66%.

As for `CCN(Cc1ccccc1)c1ncnc2c1cnn2-c1ccc(F)cc1`, the survival is 55%.

Regarding `CCCOC(=O)CSc1ncnc2sc3c(c12)CCC(C)C3` (stereo not drawn), the survival is 7% (active).

Turning to `Cc1cc(C)n(-c2nc3cc(Cl)ccc3nc2N2CCN(c3ccccc3F)CC2)n1`, the survival was 68%.

As to `CCOc1ccc(-n2c(-c3ccc(OC)cc3)cc3c2CC(C)(C)CC3=O)cc1`, the survival is 41%.

`COc1ccc(S(=O)(=O)c2cc3cc(C(C)(C)C)cc(O)c3oc2=O)cc1`: the survival is 10% (active).

`CCN(CC)C(=O)c1sc2c(c1C)c(=O)n(-c1ccc(Cl)c(Cl)c1)c(=O)n2Cc1cc(=O)n2ccccc2n1`: the survival was 118%.

For `Cc1cc(C(=O)N2CCN(c3cccc(C)c3C)CC2)c2c(C)nn(-c3ccccc3)c2n1`, the survival was 121%.

As to `CC(C)(C)C(=O)NCCc1nc2ccccc2n1CCCCOc1ccc(Cl)cc1`, the survival was 28%.

With `Cc1ccc(SCC(=O)Nc2ccc3oc(-c4cccc(C)c4)nc3c2)cc1`, the survival was 96%.

Consider `CCOc1ccc(C(=O)/C=C/c2cn(CC(O)CN3CCCCCC3)c3ccccc23)cc1` (stereo not drawn), for which the survival is 26% (active).

For `CC1CCCCN1C(=O)CSc1n[nH]c(-c2ccccc2Cl)n1` (stereo not drawn), the survival is 72%.

Take `Cc1ccc(COc2ccc3oc(-c4ccccc4)c(C(=O)O)c3c2)cc1`: the survival was 54%.

Consider `COCCCNC(=O)c1[nH]c2ccccc2c1Sc1ccc(C)cc1`, for which the survival is 81%.

For the compound `Cc1cccc(N2CCN(c3c4c(nc5nncn35)CCC4)CC2)c1C`, the survival was 84%.

As for `CCC(C)NC(=O)c1sc2nc(C)c(C(=O)Nc3ccc(Cl)cc3)c(-c3ccc(Br)cc3)c2c1N` (stereo not drawn), the survival was 106%.

On to `Cc1nc2c(C(=O)NCCc3ccc(Cl)cc3)cnn2c(C)c1Cc1ccc(F)cc1`, for which the survival was 73%.

As to `COc1cc2ccccc2cc1C(=O)Nc1ccc2oc(-c3ccc(F)cc3)nc2c1`, the survival was 81%.

For `COc1ccccc1N1CCN(C(=O)Cc2c(C(=O)O)c(C)cn2C)CC1`, the survival was -6% (active).

Consider `Fc1ccccc1Cn1c(-c2ccccc2)nc2ccccc21`, for which the survival was 1% (active).

With `CCN(CC)c1nc(-c2ccc(C(C)(C)C)cc2)nc2ccccc12`, the survival was -2% (active).

As to `O=C(Nc1nc2ccc(S(=O)(=O)N3CCCC3)cc2s1)c1cccc(F)c1`, the survival was 63%.

For the compound `CCc1ccccc1NC(=O)CN1CCC(NC(=O)NC2CCCCC2)CC1`, the survival was 102%.

`COc1ccc(S(=O)(=O)c2c(Nc3c(C)cccc3C)sc(C(=O)c3ccc4c(c3)OCO4)c2N)cc1`: the survival is 74%.

With `CC(C)CCNC(=O)C(=O)Nc1c2c(nn1-c1ccccc1)CS(=O)(=O)C2`, the survival is 90%.

`COc1cc(-c2nc(-c3cccc(Cl)c3)c(-c3ccccc3)[nH]2)cc(OC)c1OC`: the survival was 143%.

Take `CCCCSc1ncnc2c1c(-c1ccccc1)cn2-c1cccc(F)c1`: the survival is 84%.

Turning to `Cc1ccccc1NC(=O)CSc1ncc2c(n1)-c1ccccc1N(C)S2(=O)=O`, the survival is 99%.

For the compound `CCc1ccc(NC(=O)c2ccc(F)c(S(=O)(=O)NC3CCCCCC3)c2)cc1`, the survival was -4% (active).

Turning to `O=c1c2ccccc2n(Cc2cccc(Cl)c2)c(=O)n1CCc1ccccc1`, the survival was 39% (active).

Regarding `Oc1cccc2c1NCCC2`, the survival is 113%.

As for `Cc1ccc(SCc2nc(-c3ccc(C(=O)NCc4ccc(Cl)cc4)cc3)oc2C)cc1`, the survival is 64%.

Consider `Cn1cc(S(=O)(=O)N2CCCCCC2)cc1C(=O)N1CCN(c2ccc(F)cc2)CC1`, for which the survival was 71%.

With `COc1ccccc1C(=O)Nc1ccccc1C(=O)OCc1cc(=O)n2ccsc2n1`, the survival is -6% (active).
